We go through 61 molecules from PubChem BioAssay AID687020 (Broad Institute, 2013).

Hit rate of the full screen: of about 1,400 compounds, about 100 (7.1%) were called active. How the calls were made is not given here. A selection follows. Results with a measured potency or affinity are listed apart.

The nature of this assay: viability loss in Vero cells – cell-based, plate reader, cherry-pick samples, cytotoxicity control, dose response (AID 687020).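 Further: compounds incubated with cells for three days before luminescence read.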 The following applies: series mostly up to 19.5 µM.
In the case of `CN(C)c1ccc(CNS(=O)(=O)c2ccc3c(c2)C(C)(C)C(=O)N3C)cc1`, the molecule was called inactive. In the case of `C[C@H]1CCCCO[C@H](CN(C)S(=O)(=O)c2ccc(Cl)cc2)[C@@H](C)CN([C@@H](C)CO)C(=O)c2cc(NC(=O)Cc3ccccc3)ccc2O1` it was “inactive”. Consider `COc1ccccc1CCNS(=O)(=O)CCNC(=O)c1ccc2c(c1)OCO2`, for which the molecule was called inactive. In the case of `COc1ccc(OC)c(S(=O)(=O)N2CCN(c3c(C)cccc3C)CC2)c1` it was “inactive”; in that of `COc1ccc(-c2cnc3c(NC(C)=O)cc(-c4ccccc4OC)cn23)cc1OC`, “inactive”. In the case of `COc1ccc(C2=Nn3c(nnc3-c3ccccc3Cl)SC2)cc1OCC1CC1` it was “inactive”. The same measure for `CCCNC(=O)N1C[C@H](O)COC[C@@H]2O[C@@H](CC(=O)N3CCOCC3)CC[C@H]21`: “inactive”; for `COc1ccc(C(C)(NC(C)=O)c2nc(-c3cccc(F)c3)cs2)cc1` (stereo unspecified): “inactive”; for `O=C(CCc1nc2ccccc2c(=O)[nH]1)N1CCCc2ccccc21`: “inactive”. For `C[C@@H]1CN([C@@H](C)CO)C(=O)c2cc(C#CCc3ccccc3)cnc2O[C@@H]1CN(C)C(=O)C1CCOCC1`, the molecule was called inactive. As to `c1ccc(-c2csc(-c3ccc(-c4csnn4)cc3)n2)cc1`, the molecule was classed as inactive. In the case of `O=C(NCC1CC1)C1(S(=O)(=O)c2ccccc2)CC=CC1` it was “inactive”.

In the case of `CCOC(=O)CN1CC23C=CC(O2)C(C(=O)NCCc2ccccc2)C3C1=O` (stereo unspecified), the outcome was inactive. The same measure for `CCOC(=O)N1CCN(Cc2nc3cc(NC(=O)CC)ccc3n2CC)CC1`: “inactive”; for `COc1cc(NC(C)=O)c2ncccc2c1Br`: “inactive”.

On to `COc1ccc(CN2CCC[C@]3(N[C@H](c4ccc(OC)cc4)[C@@H]4C(=O)N(C)C(=O)[C@@H]43)C2=O)cc1`, for which the result was inactive. Take `O=C(O)CNC(=O)c1ccc(NS(=O)(=O)c2ccc3ccccc3c2)cc1`: the call was inactive.

Consider `Cc1cc(Br)ccc1NC(=O)CN(C)C(=O)COc1cccc2c1OC(C)(C)C2`, for which the outcome was inactive. For `O=C1N2CCCCC1(c1ccccc1)CCCC2`, the result was inactive. The same measure for `COCCCN1C(=O)C(CC(=O)NC2CCCCC2)CC(C(=O)N(C(C)C)C(C)C)=C1C` (stereo unspecified): “inactive”. As for `COc1ccc(N(CC(=O)N2CCN(C)CC2)S(=O)(=O)c2cc(C)ccc2OC)cc1Cl`, the molecule was called inactive. With `COc1ccc(-c2ccccc2)cc1NC(=O)c1cccs1`, the call was inactive. In the case of `O=C(Nc1ccc(S(=O)(=O)NC2=NCCCCC2)cc1)c1cccs1` it was “inactive”. The same measure for `CC(C)NC(=O)N(C)C[C@@H]1Oc2ccc(NC(=O)Cc3cn(C)c4ccccc34)cc2C(=O)N([C@@H](C)CO)C[C@H]1C`: “inactive”. In the case of `OC(COC(c1ccc(Cl)cc1)c1ccc(Cl)cc1)CN1CCN(c2ccccn2)CC1` (stereo unspecified) it was “inactive”. As to `CCN(CC)c1ccc(/C=N/N2C(=O)c3ccccc3C2=O)c(O)c1`, the result was inactive. Turning to `CCc1ccccc1OCC(=O)NNCC(=O)Nc1cccc(C#N)c1`, the call was inactive. In the case of `COc1cccc(NC(=O)CCN2C(=O)C3CC=CCC3C2=O)c1` (stereo unspecified) it was “inactive”; in that of `CC(=O)N1[C@H](CO)[C@@H](c2ccc(-c3cccc(F)c3)cc2)[C@H]1CNC(=O)C1CC1`, “inactive”.

Turning to `COc1ccc([C@H]2C[C@@H](n3cc(C4CC4)nn3)[C@H](O)CN2Cc2cccs2)cc1`, the call was inactive.

For the molecule `COc1ccc(C(=O)N2CCCCC2c2cc(C(=O)NCc3cccnc3)no2)cc1` (stereo unspecified), the call was inactive. For `C[C@H](NC(=O)C1CCN(S(=O)(=O)c2ccccc2)CC1)C(=O)NCc1cccnc1`, the call was inactive. In the case of `CC(C)[C@H](NC(=O)c1cccs1)C(=O)N1CCC[C@H]1C(=O)NCc1ccccc1` it was “inactive”; in that of `O=C(Nc1ccc2c(c1)CCC2)c1ccccc1`, “inactive”; in that of `CN1CCC(=O)N([C@H](COc2ccccc2)Cc2ccccc2)CC1`, “inactive”. The same measure for `Cc1cccc(C(=O)OCC(=O)NCc2ccc(Cl)cc2)c1`: “inactive”; for `CSc1ccccc1OCc1cc(C(=O)N2CCc3[nH]cnc3C2c2ccccn2)no1` (stereo unspecified): “inactive”; for `CN1C(c2ccccc2)CCOS1(=O)=O` (stereo unspecified): “inactive”. The same measure for `C=CCOc1ccc(CNCc2cccnc2)cc1OCC`: “inactive”; for `Cc1nc2c(OCCC3CCCCC3)cccn2c1N(C)C(=O)CCC1CCCC1`: “inactive”; for `Cc1csc(-c2nc3ccccc3n2C(C(=O)NC(C)(C)C)c2ccccc2)c1` (stereo unspecified): “inactive”. Turning to `Cc1ccc(-c2nc3ccccc3n2C(C(=O)NC(C)(C)C)C2CC2)cc1` (stereo unspecified), the call was inactive. Turning to `CCOc1ccc(OCC(=O)N(C)c2c(N)n(Cc3ccccc3)c(=O)[nH]c2=O)cc1`, the molecule was classed as inactive. Take `CC#CCN1C(=O)N[C@@H](c2ccccc2)C(C(=O)OC)=C1C`: the outcome was inactive. In the case of `C[C@@H]1CN([C@H](C)CO)C(=O)c2cc(NC(=O)c3ccncc3)ccc2O[C@@H](C)CCCCO[C@H]1CN(C)C` it was “inactive”.

Take `COc1ccc2c(=O)cc(-c3ccncc3)oc2c1OC`: the molecule was called inactive.

As to `CCOC(=O)C1=C(C)NC(=O)C(C#N)C1c1ccncc1` (stereo unspecified), the outcome was inactive.

For the molecule `Cc1cc(OCC(=O)NC2CC(C)(C)NC(C)(C)C2)c(C)cc1Br`, the call was inactive.

Consider `CCc1cc(=O)oc2cc(OCC(=O)NC3CC(C)(C)NC(C)(C)C3)ccc12`, for which the result was inactive. In the case of `CCOC(=O)C1(Cc2ccccc2C)CCCN(C(=O)c2cc(C3CC3)[nH]n2)C1` (stereo unspecified) it was “inactive”; in that of `N#CC(Cc1ccccc1OC(F)F)c1nc2ccccc2[nH]1` (stereo unspecified), “inactive”; in that of `CC(=O)NC[C@H]1[C@H](c2ccc(-c3ccccc3F)cc2)[C@@H](CO)N1C(=O)C1CC1`, “inactive”. In the case of `O=C(COC(=O)c1ccc2c(c1)OCO2)NC1CCCCC1` it was “inactive”; in that of `COCCNC(=O)C1(C)CCCN(C(=O)c2ccc(C(F)(F)F)cc2)C1` (stereo unspecified), “inactive”. In the case of `CO[C@@H]1CN(C)C(=O)c2cc(NC(=O)c3ccccc3)ccc2OC[C@H](C)N(C(=O)C2CC2)C[C@@H]1C` it was “inactive”. On to `COc1cc(C(=S)N2CCCCC2)ccc1OCC(=O)Nc1ccc(F)cc1`, for which the molecule was called inactive. In the case of `O=C(O)C1CCCCC1C(=O)N1CCN(S(=O)(=O)c2ccc(F)cc2)CC1` (stereo unspecified) it was “inactive”; in that of `O=C(NCCCC1CCCC1)C1CCC(=O)N(Cc2cccc(C(F)(F)F)c2)C1` (stereo unspecified), “inactive”. In the case of `COc1ccc(NC(=O)Nc2ccc3c(c2)C(=O)N([C@@H](C)CO)C[C@H](C)[C@H](CN(C)Cc2ccc(C(=O)O)cc2)OCCCC[C@H](C)O3)cc1` it was “inactive”; in that of `O=C1NC[C@H](Cc2ccccc2)N(CC2CCN(CCCCc3ccccc3)CC2)C1=O`, “inactive”; in that of `O=C1[C@@H](Oc2ccccc2)[C@@H](c2ccncc2)N1c1ccccc1`, “inactive”.
